Assay outcomes from PubChem BioAssay.
Nrf2 ARE act = Nrf2 pathway activation; AREc32 ARE-luciferase reporter (MCF7-derived line), luminescence, 24 h; Potency, µM (top dose mostly 46.1 µM), without a hit: at the top dose activation, hits mostly activators; hit rate 0.31% among 410,000; AID 624171; note: potency is the fitted concentration of half-maximal effect; % of control where 0% means no effect; nearly all actives have a fitted effect of over 65% in size
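Nrf2 activation is followed as ARE-luciferase induction in the AREc32 line after one day of compound treatment; luminescence is read with Steady-Glo.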
CCT chaperon mod = cytosolic chaperonin activity modulation | purified chaperonin ATPase assay, HTRF ADP detection, 30 min | activity change, % (no concentration beside the values), hits read low | hit rate 0.3% among 360,000 | AID 651819; in the data active = activity change below about -30%; note: % is set by controls: 0 for no effect and ±100 for the full control effect
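TRiC at 40 or 20 nM final (batch-dependent) in 30 mM Tris pH 7.4, 100 mM KCl, 5 mM MgCl2, 1 mM DTT, with compound at single 76 uM and 10 uM ATP, 30 min at 37 deg C. ADP detected by HTRF Transcreener, 665/615 ratio.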
TCR activator = T cell receptor activation; 330,000 tested, under 10 active; Potency, µM (series often up to 9.22 µM), without a hit: top-dose activation of IL-2 secretion, hits mostly activators; AID 504894; primary human leukocytes, anti-CD3, IL-2 HTRF, 48 h; note: % of control where 0% means no effect
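IL-2 release read by HTRF sandwich (Eu cryptate donor, d2 acceptor, 665 nm emission) after 48 hr exposure of primary human leukocytes to compound together with anti-CD3 beads in the absence of co-stimulatory signals.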
A-T KAP1 phos = potential ataxia-telangiectasia treatments restoring KAP-1 phosphorylation | Potency, µM (titrated, usually from 57.5 µM), for the others: at the top dose activation, most hits filed as activators | F2112 A-T fibroblasts, KAP-1 phosphorylation AlphaLISA; neocarzinostatin DNA damage 30 min before lysis | hit rate 0.19% among 320,000 | AID 485349; note: potency is the fitted concentration of half-maximal effect; % of control where 0% means no effect; nearly all actives have a fitted effect of over 45% in size
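hTERT-immortalized A-T patient fibroblasts (F2112), 500 cells/well in OPTI-MEM, 1% FBS, got compounds for 60 min, then NCS for 30 min at 37C. Lysates were then assayed for phospho-KAP-1 by AlphaLISA (anti-pKAP1 donor, anti-KAP1 acceptor beads), 6 hr at 25C.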
Nrf2 inh = Nrf2 pathway inhibition; A549 ARE-Fluc reporter, luciferase luminescence, 18-24 h; Potency, µM (titrated, usually from 46 µM), inactives show at the top dose activity change, negative = inhibition, usual class: inhibitors; hit rate 2.1% among 360,000; note: potency is the fitted concentration of half-maximal effect; % is set by controls: 0 for no effect and ±100 for the full control effect; nearly all actives have a fitted effect of over 60% in size
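A549 ARE_Fluc cells, 5000/well, 5% FBS OPTI-MEM; compounds in dose-response, 18-24 h at 37 °C/5% CO2; CellTiter-Fluor viability read (Ex 405/Em 525), then BugLite luciferase luminescence = Nrf2 activity.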
A549 tox-1 = counter-screen for Nrf2 inhibitors: cytotoxicity in A549 cells; A549 ARE-Fluc cells, CellTiter-Fluor viability, 18-24 h; Potency, µM (highest dose often 46 µM), for inactives: top-dose activity change, negative = cytotoxicity, actives largely listed as inhibitors; hit rate 0.16% among 390,000; AID 504648; note: potency is the fitted concentration of half-maximal effect; % is set by controls: 0 for no effect and ±100 for the full control effect
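A549 ARE_Fluc cells in 5% FBS OPTI-MEM were exposed to compounds in concentration-response for 18-24 h at 37 deg C. Viability was read by CellTiter-Fluor fluorescence (Ex 405/Em 525) after 30 min, before the luciferase read.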
FLuc counter 3 = firefly luciferase inhibition, Nrf2 hit validation; shares compounds with Nrf2 inh; purified firefly luciferase, luminescence inhibition; Potency, µM (series often up to 57.5 µM), for the others: at the top dose activity change, negative = inhibition, usual class: inhibitors; hit rate 4% among 1,400; note: potency is the fitted concentration of half-maximal effect; % is set by controls: 0 for no effect and ±100 for the full control effect; nearly all actives have a fitted effect of over 65% in size
Target sequence (P08659 whole entry, looked up): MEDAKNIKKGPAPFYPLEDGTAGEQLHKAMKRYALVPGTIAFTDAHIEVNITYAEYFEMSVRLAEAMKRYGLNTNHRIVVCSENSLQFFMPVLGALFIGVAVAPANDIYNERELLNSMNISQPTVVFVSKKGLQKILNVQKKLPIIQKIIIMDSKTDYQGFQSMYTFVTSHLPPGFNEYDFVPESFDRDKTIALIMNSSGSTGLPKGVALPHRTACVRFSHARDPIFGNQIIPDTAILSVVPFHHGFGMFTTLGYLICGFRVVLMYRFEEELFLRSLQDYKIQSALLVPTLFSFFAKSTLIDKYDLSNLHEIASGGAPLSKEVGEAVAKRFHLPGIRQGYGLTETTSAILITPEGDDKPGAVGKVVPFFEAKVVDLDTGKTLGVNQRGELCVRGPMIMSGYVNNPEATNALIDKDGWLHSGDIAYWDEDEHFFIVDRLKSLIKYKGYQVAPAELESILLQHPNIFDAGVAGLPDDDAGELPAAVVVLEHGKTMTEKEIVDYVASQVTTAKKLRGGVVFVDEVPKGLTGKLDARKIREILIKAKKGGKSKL
A549 tox-2 = A549 cytotoxicity, Nrf2 inhibitor counterscreen. shares compounds with Nrf2 inh. A549 ARE-Fluc cells, cytotoxicity counterscreen. Potency, µM (doses to about 46.1 µM), for the others: at the top dose activity change, negative = cytotoxicity, actives largely listed as inhibitors. hit rate 2% among 1,400. AID 720523;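 note: potency is the fitted concentration of half-maximal effect; cells exposed to compounds for 18 to 24 hours; % is set by controls: 0 for no effect and ±100 for the full control effect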
ARE-Fluc inh = reduces Nrf2 ARE reporter signal in A549 cells; shares compounds with Nrf2 inh; A549 ARE-firefly luciferase reporter, luminescence; Potency, µM (top dose mostly 46.1 µM), for inactives: at the top dose activity change, negative = inhibition, hits mostly inhibitors; hit rate 74% among 1,400; AID 720524; note: potency is the fitted concentration of half-maximal effect; % is set by controls: 0 for no effect and ±100 for the full control effect; nearly all actives have a fitted effect of over 65% in size
The depositor's hits bear a star; ? = inconclusive; nt = no result given; [ ] = another dose, or the depositor's remark. Sampled rows, rich in hits. Any-hit rate of the full collection: about 2.6%. Unless noted, calls come from the whole dose curve; as a rule, active = well fitted curve in the direction sought with a large enough effect; inconclusive = small, poorly fitted or top-dose-only effect, or another doubt; inactive = no such curve, though single readings can be large; an effect the other way counts as inactive or inconclusive.

SMILES | Nrf2 ARE act | CCT chaperon mod | TCR activator | A-T KAP1 phos | Nrf2 inh | A549 tox-1 | FLuc counter 3 | A549 tox-2 | ARE-Fluc inh
O=c1c2ccccc2cnn1-c1nc2ccccc2[nH]1 | -3% | 2 | 0% | -1% | ? | -1% | nt | nt | nt
O=C(Nc1ccc(Cn2cccn2)cc1)c1ccc(COc2ccc(Br)cc2)cc1 | 0% | 0 | 0% | 0% | 6% | 0% | nt | nt | nt
CCCC(=O)NC(NC(=S)Nc1ccc(N=Nc2ccccc2)cc1)C(Cl)(Cl)Cl (stereo not given) | -1% | -5 | -3%[46.1 µM] | -10% | 8.2µM* | ? | -21% | ? | 7.3µM*
CC1CCCN(S(=O)(=O)c2ccc(C(=O)Nc3nnc(C4CC4)o3)cc2)C1 (stereo not given) | -1% | 0 | -3% | -5% | 5.8µM* | ? | -1% | ? | 9.2µM*
Cc1ccc(NC(=O)COc2cccnc2[N+](=O)[O-])cc1S(=O)(=O)N1CCCCC1 | 1%[9.22 µM] | 1 | 2%[46.1 µM] | -1% | 7.3µM* | ? | -17% | -10% | ?
COc1ccc(C2=Nn3c([n+](C)c4ccccc43)SC2)cc1 | 0% | -3 | -2% | -5% | 2.1µM* | -25% | 0% | ? | nt
CCN1CCN(C(=O)CS(=O)(=O)Cc2nc(-c3ccccc3C)oc2C)CC1 | 0% | 1 | 2% | -8% | -7% | -1% | nt | nt | nt
O=S(=O)(Nc1ccc(Cc2ccncc2)cc1)c1ccc(Cl)cc1 | 1% | 2 | -3% | 0% | 9.2µM* | -16% | 0% | -1% | 16µM*
c1ccc(CNc2ncnc3ccccc23)cc1 | -1% | 2 | -1% | -10% | 4.6µM* | -3% | 0% | -12% | 6.5µM*
CC(C)CCN1C(=O)c2ccc(C(=O)Nc3ccc(Br)cc3C(=O)O)cc2C1=O | 0% | -4 | nt | 2% | 6% | 2% | nt | nt | nt
C/C(=N/OCC(=O)Nc1ccccc1)c1cccs1 | 3% | 0 | 0% | 4% | nt | 7% | nt | nt | nt
CCCC(=O)Nc1ccc(Sc2ccc([N+](=O)[O-])cc2)cc1 | 3% | 0 | 2% | 3% | ? | -6% | nt | nt | nt
CN(C)CCNC(=O)CN1C(=O)CCn2nc(-c3cn(C)c4ccccc34)cc21 | 0% | nt | nt | nt | nt | 14% | nt | nt | nt
O=c1cnnc(N/N=C/c2ccccn2)[nH]1 | 1% | 1 | 4% | 1% | ? | -20% | 0% | -16% | 12µM*
CN(Cc1ccc(OC(F)F)cc1)C(=O)c1cccc(S(=O)(=O)N2CCN(c3ccccc3)CC2)c1 | 0% | 2 | 11% | nt | 4.6µM* | -17% | -2% | 2% | nt
CC(=O)c1cccc(NS(=O)(=O)c2ccc(C(=O)Nc3ccccc3)cc2)c1 | -1% | 1 | 4% | -10% | 7.3µM* | -4% | -10% | -11% | 4.1µM*
COc1cc(Cn2ncc3c4sc(C)cc4n(C)c3c2=O)cc(OC)c1 | nt | nt | nt | nt | 16% | -1% | nt | nt | nt
COc1ccc(C(=O)NCCS(=O)(=O)N2CCN(C(=O)c3ccco3)CC2)cc1 | 0% | -6 | 2% | 9% | -1% | 0% | nt | nt | nt
COc1ccc(-c2nc(CSCC(=O)N3CCN(c4ccccc4F)CC3)c(C)o2)cc1 | -1% | nt | nt | nt | 5.8µM* | ? | -22% | -16% | 9.2µM*
COc1ccc(Oc2nc3c(c(=O)n(C)c(=O)n3C)n2Cc2cccc(OC)c2)cc1 | 0% | -4 | 1% | 0% | -6% | -1% | nt | nt | nt
Cc1ccc(OCc2cc(C(=O)NC3CCCCC3)no2)cn1 | -1% | 1 | 0% | 4% | 0% | 0% | nt | nt | nt
Cc1ccccc1NC(=O)c1cccc2nc3ccccc3nc12 | 0% | 1 | 3% | -2% | 5.2µM* | -27% | -11% | ? | 10µM*
O=C(/C=C/c1ccc(Cl)cc1)Nc1nc(-c2cccs2)ns1 | 22% | nt | nt | nt | ? | -12% | nt | nt | nt
O=C(Nc1cccc(S(=O)(=O)Nc2ccc(Cl)cc2)c1)c1ccccn1 | 0% | 2 | -1% | 6% | 8.2µM* | ? | -9% | 4% | nt
Cc1cc(C)c(C)c(S(=O)(=O)N2CCN(c3ncnc4ccccc34)CC2)c1C | 3% | 0 | -3% | 2% | 9.2µM* | -20% | 0% | -22% | 9.2µM*
SMILES | Nrf2 ARE act | CCT chaperon mod | TCR activator | A-T KAP1 phos | Nrf2 inh | A549 tox-1 | FLuc counter 3 | A549 tox-2 | ARE-Fluc inh
C/C(Cl)=C\Cn1c(NCCc2ccccc2)nc2c1c(=O)n(C)c(=O)n2C | 0% | -6 | -5% | 4% | 2.9µM* | -16% | 1% | -11% | 7.3µM*
CCCCCCCCCCn1c2c(c(=N)c3c1CCC3)CCC2 | -5% | -3 | -4% | -4% | ? | ? | nt | nt | nt
CN(Cc1ccccc1)C(=O)c1ccc(NC(=O)Cc2ccc(NC(=O)C3CCCN(C(=O)CCc4ccccc4)C3)cc2)cc1 (stereo not given) | 1% | -1 | -3% | nt | 2.6µM* | -11% | -10% | -11% | 1.6µM*
CC(Nc1ncnc2sccc12)c1ccccc1 (stereo not given) | 0% | 2 | 0% | 0% | 1.6µM* | -7% | 0% | 0% | 1.5µM*
COCCNc1nc2c(c(=O)n(Cc3ccc(OC)cc3)c(=O)n2C)n1C | -1% | -2 | -3% | -4% | 3% | -1% | nt | nt | nt
CNC(=O)CN1C(=O)CSc2ncccc21 | 0% | -1 | -3% | -2% | 8% | -2% | nt | nt | nt
CCc1nnc(NC(=O)c2ccc(OCc3c(C)noc3C)c(OC)c2)s1 | 0% | 0 | -4% | 3% | 5.8µM* | 0% | 2% | 5% | 15%
COc1ccccc1C(=O)NC(=S)Nc1ccc(Cc2ccncc2)cc1 | 7% | -1 | -8% | 9% | 5.8µM* | -14% | -1% | 0% | 21µM*
O=S(=O)(c1ccc(Br)cc1)N1CCOCC1 | nt | nt | nt | nt | 27% | 0% | nt | nt | nt
CC(C)(C)OC(=O)N1CCC(c2c(C(=O)NCc3ccccc3)cnn2-c2ccccc2)CC1 | -1% | nt | nt | nt | -20% | -2% | nt | nt | nt
